Bioassay records as filed in PubChem BioAssay.
The list is not random: actives were taken first. Their share in the collection is about 1.3%.
cardiac RTF act – cardiac RTF calcium sensitization; P19429+P45379; IANBD-labeled TnC RTF fluorescence at EC20 calcium; 0% EC20 calcium, 100% full calcium; activation, % at 7.2 µM; 0.24% of 340,000 active;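 active = activation above the mean over all tested compounds plus 3 SD, cut at about 30% in these data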;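 also: rise in fluorescence read as greater calcium sensitivity of cardiac thin filaments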
CRFBP-R2 block – blocks CRF-induced signaling of the CRF-BP/CRF-R2 complex; AID 588475; 0.59% of 350,000 active; inhibition, % at 11.8 µM; HEK293 CRF-R2/CRF-BP, CRF-induced calcium fluorescence;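 active = inhibition of the ligand-induced calcium signal above about 50% at the single tested concentration, limit read from the data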
CRFBP-R2 agonist – CRF-BP/CRF-R2 complex agonism. activation, % at 13.2 µM. AID 588473. HEK293 CRF-R2/CRF-BP, calcium dye fluorescence (FLIPR); percent of saturating CRF peptide response. 0.46% of 350,000 active;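 active = activation of at least 50%, plus an integration ratio under a set limit after plate pattern correction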;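 also: plate controls were neutral control wells without compound for no effect and CRF at EC100 for full effect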
RTF Ca sens inh – cardiac RTF calcium desensitization; P19429+P45379; IANBD-labeled cardiac RTF, Ca2+ fluorescence; inhibition, % at 7.15 µM; 0.12% of 340,000 active;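 active = inhibition above the mean inhibition of all tested compounds plus 3 SD, cut at about 17% in these data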;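 also: assay run at fixed EC70 calcium of 1.6 mM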
Starred values were filed as active, the others as inactive; i = inactive; . = no result given; + = active, no number.

SMILES	cardiac RTF act	CRFBP-R2 block	CRFBP-R2 agonist	RTF Ca sens inh
CCOCCCN(Cc1cc2cc(C)cc(C)c2[nH]c1=O)C(=O)N(CC)CC	-5	52*	-1	-10
O=C(C[n+]1cc(-c2ccc(F)cc2)n2c1CCC2)Nc1nc(-c2ccccc2)cs1	6	14	0	-3
COc1ccc(N2C(=O)c3cccc4cccc(c34)C2=O)cc1	1	-89	85*	-6
COc1cc(/C=C2\SC(=Nc3ccc(Cl)c(C(=O)O)c3)NC2=O)c(Br)c(Br)c1O	70*	-194	201*	-135
Cc1ccc(S(=O)(=O)N/N=C/c2ccc(OC3CSC3)cc2)cc1	-4	-61	75*	-9
CCCCCCCOC(=O)C[N+](C)(C)CCOC1CC2CCC1(C)C2(C)C (stereo not given)	-5	-158	111*	-4
CCCCn1c(N)c(N(CC(C)C)C(=O)COC(=O)C2(c3ccccc3)CC2)c(=O)[nH]c1=O	-7	-4	-1	8
CCC(C)C(=O)Nc1nnc(SCC(=O)NC(C)(C)C)s1 (stereo not given)	-1	67*	0	-8
COc1ccc(OC)c(S(=O)(=O)N2CCc3ccccc32)c1	0	-4	1	4
O=[N+]([O-])c1cc(-c2ccccc2)cc([N+](=O)[O-])c1O	-8	65*	1	6
CC1(Cc2ccc3c(c2)OCO3)NC(=O)NC1=O (stereo not given)	10	56*	-3	-2
COc1ccc(/C=C2\CCC/C(=C\c3ccc(OC)c(OC)c3OC)C2=O)c(OC)c1OC	2	69*	-2	-9
CC(=O)c1ccc2c3c(cccc13)C(=O)N(c1c(C)nn(C)c1C)C2=O	3	-2	2	-9
CC(C)CN1CCN(Cc2cccc3nccnc23)CC1CCO (stereo not given)	-4	74*	0	0
O=C(Nc1ccn(CCCNCc2ccc3c(c2)OCO3)c(=O)n1)OCc1ccccc1	-5	110*	1	2
Cc1cc(S(=O)(=O)ON2C(=O)c3ccccc3C2=O)ccc1F	3	13	2	-5
O=C(O)C(CO)(c1ccccc1)c1ccccc1	3	1	-2	10
O=C(COC(=O)COc1ccc(Cl)cc1Br)NCc1cccs1	5	53*	-1	-12
O=C1C=C(c2ccccc2)C[C@@H](c2ccc(Cl)cc2)C1	-4	-1	4	1
OC[C@H]1O[C@H](OC[C@H]2OC(O)[C@H](O)[C@@H](O)[C@@H]2O)[C@H](O)[C@@H](O)[C@@H]1O (stereo not given in full)	9	7	-2	-1
COc1ccc(C)cc1NC(=O)c1ccccc1NS(=O)(=O)c1ccc(Cl)s1	-1	65*	40	-15
CCOc1ccc(NC(=S)N(CCOC)C(C)c2ccco2)cc1 (stereo not given)	-2	13	-3	-3
Cc1occc1C(=O)NC(C)C12CC3CC(CC(C3)C1)C2 (stereo not given)	3	52*	-21	-8
COc1ccc(Nc2ccccc2)c(C)c1	5	50*	0	1
CSc1ccc(CC(=O)N2CCC(n3nccc3NC(=O)C3CC3)CC2)cc1	-3	13	0	0
SMILES	cardiac RTF act	CRFBP-R2 block	CRFBP-R2 agonist	RTF Ca sens inh
Cc1cc(N=NC(=O)c2ccccc2O)c2ccccc2c1O	-2	51*	26	-14
CCn1c(SCC(=O)N/N=C(/C)c2ccncc2)nc2ccccc21	0	14	0	3
CCOC(=O)C1=NN(C(=O)c2ccc(OC)cc2)C(O)(c2ccc(Cl)cc2)C1 (stereo not given)	2	-4	80*	4
CCCn1nc([N+](=O)[O-])c(C(C#N)c2nc3ccccc3s2)c(Cl)c1=O (stereo not given)	-6	69*	46	7
ON1C(c2ccc(Cl)cc2Cl)N(O)[C@H]2CCCC[C@H]21 (stereo not given in full)	0	51*	-2	9
Cc1ccc(S(=O)(=O)c2c(N)n(Cc3ccco3)c3nc4ccccc4nc23)cc1	17	-7	33	-30
O=c1cc(-c2cccs2)oc2ccc(Cl)cc12	-1	-22	-2	-7
N#CC1=C(N)OC2=C(C(=O)CC(c3ccccc3)C2)C1c1ccc2c(c1)OCO2 (stereo not given)	5	59*	-2	-15
Cc1ccc(NS(=O)(=O)c2ccc(C(=O)N3CC(C)OC(C)C3)cc2)cc1 (stereo not given)	0	-29	83*	-10
COc1cccc(/C=C2\SC(=S)N(NS(=O)(=O)c3ccc(C)cc3)C2=O)c1OC	2	.	.	-8
Cc1coc2c(C)c3oc(=O)c(CCC(=O)N4CCC(C(=O)NCCCC(=O)O)(c5ccccc5)CC4)c(C)c3cc12	1	8	4	-11
COc1ccc(C(C)=NNc2ccc([N+](=O)[O-])cc2S(=O)(=O)Nc2ccccc2C(=O)O)c(OC)c1	-1	66*	-2	-3
CCc1ccc(C(C)(O)C(CN2CCOCC2)c2ccccc2)cc1 (stereo not given)	2	2	1	-5
O=c1nc(N/N=C/c2c[nH]c3ccccc23)cn[nH]1	-1	-3	0	-5
Cc1ccc2c(nc3s/c(=C/c4cccs4)c(=O)n32)c1C	-1	19	-2	3
COc1ccc(NC(=O)Cc2ccsc2)cc1S(=O)(=O)N1CCOCC1	9	12	-1	-13
COCC1CCCN(Cc2cn(-c3ccccc3)nc2-c2ccc3c(c2)OCO3)C1 (stereo not given)	3	4	0	-11
CN(C)CCCNC(=S)N1CCn2c(nc3ccccc32)C1	-5	8	-1	-6
CC(C)NC(=S)NC(=O)c1ccc(-c2ccccc2)cc1	-3	-172	72*	-3
O=C(Cn1nc(CNc2ccc(Cl)cc2)[n+]2c1CCCCC2)c1ccc(Br)cc1	7	55*	-3	6
Cc1ccc(NC(=O)C2CSC3(C)CCC(=O)N23)cc1S(=O)(=O)N1CCCCCC1 (stereo not given)	2	-12	-1	-6
COc1ccc2cc(/C=C3\SC(=S)NC3=O)c(N3CCOCC3)nc2c1	-1	22	4	-5
COC(=O)c1ccccc1S(=O)(=O)N1CCC(C(=O)OCC(=O)c2ccccc2OC)CC1	-5	7	1	-6
Nc1c(-c2ccccc2)nc(Cl)nc1-c1ccccc1	4	-8	2	-25
COc1ccc(CC(=O)NC(=S)Nc2cccc(C)c2)cc1	5	-25	58*	-4
SMILES	cardiac RTF act	CRFBP-R2 block	CRFBP-R2 agonist	RTF Ca sens inh
CC(C)n1c(O)c(N=NC(=O)C2COc3ccccc3O2)c2ccccc21 (stereo not given)	3	68*	-6	-7
COc1ccc(OC)c(NC(=O)c2nc(S(=O)(=O)Cc3ccccc3)ncc2Cl)c1	-1	62*	-1	-10
O=C(O)CC1(CC(=O)Nc2ccccc2Br)CCCC1	7	5	-1	-6
COc1ccc(NC(=O)c2cc(-c3ccccn3)nc3ccccc23)cc1S(=O)(=O)N(C)C	1	6	2	-2
O=C1O[C@@H]([C@H](O)CO)C(O)=C1O	1	-14	0	6
CN(C(=O)CCS(=O)(=O)c1ccc2c(c1)oc(=O)n2C)C1CCCCC1	-3	68*	-1	1
